ATXN2 expr inh: inhibitors of ATXN2 expression; Potency, µM (series often up to 57 µM), most hits filed as inhibitors; hit rate 0.72% among 360,000; HEK-293 ATXN2-luciferase reporter, luminescence, 24 h; AID 1745845; note: nearly all actives have a fitted effect of over 55% in size
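ATXN2-luciferase reporter cells (luciferase flanked by upstream and downstream ATXN2 gene portions) were treated 24 h at 37 °C with compounds at up to 57 uM. SteadyGlo luminescence gave expression; GF-AFC fluorescence gave viability.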
HepG2 tox: kills HepG2 cells in TGF-b inhibitor counter-screen; HepG2 CAGA-GFP viability, ATP luminescence, 18 h; Potency, µM (titrated, usually from 46.1 µM), actives largely listed as cytotoxic; hit rate 0.76% among 410,000; AID 588856
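CellTiter-Glo luminescence gave cytotoxicity after 18 hours at 37 degrees C. The cells were HepG2 CAGA-GFP in 1% FBS DMEM, stimulated with 500 pg/mL TGF-beta after compound addition. %Activity was normalised to no-cell wells (complete cell-killing) and DMSO (no toxicity), and curves were fitted and classified.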
S2 tox: viability counter-screen for ATXN expression inhibitors; Potency, µM (series often up to 56.7 µM), usual class: cytotoxic; hit rate 0.49% among 400,000; S2 cells (HEK-293 line with an ATXN2-luciferase reporter) viability, CellTiter-Fluor protease fluorescence, 24 h; note: nearly all actives have a fitted effect of over 40% in size
TGFb SMAD3 inh: TGF-b pathway inhibition; HepG2 CAGA-GFP TGF-b/SMAD3 reporter, GFP fluorescence, 18 h; TGF-beta stimulated, 500 pg/mL final; Potency, µM (top dose mostly 46.1 µM), actives largely listed as inhibitors; hit rate 1.2% among 410,000; note: nearly all actives have a fitted effect of over 65% in size
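HEPG2 CAGA-GFP cells (1000/well, DMEM with 1% FBS) were pre-incubated 2 h at 37 degrees C, given compound by pin tool, then stimulated with TGF-beta at 500 pg/mL final for 18 h before per-cell GFP fluorescence imaging.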
mIDH1 inhibitor: blocks human mutant IDH1 R132H enzyme. O75874. IDH1-R132H enzyme, NADPH consumption, diaphorase/resazurin fluorescence. Potency, µM (series often up to 76.6 µM), hits mostly inhibitors. hit rate 0.093% among 390,000; note: nearly all actives have a fitted effect of over 65% in size
Target sequence (O75874 whole entry R132H, stated change not applied): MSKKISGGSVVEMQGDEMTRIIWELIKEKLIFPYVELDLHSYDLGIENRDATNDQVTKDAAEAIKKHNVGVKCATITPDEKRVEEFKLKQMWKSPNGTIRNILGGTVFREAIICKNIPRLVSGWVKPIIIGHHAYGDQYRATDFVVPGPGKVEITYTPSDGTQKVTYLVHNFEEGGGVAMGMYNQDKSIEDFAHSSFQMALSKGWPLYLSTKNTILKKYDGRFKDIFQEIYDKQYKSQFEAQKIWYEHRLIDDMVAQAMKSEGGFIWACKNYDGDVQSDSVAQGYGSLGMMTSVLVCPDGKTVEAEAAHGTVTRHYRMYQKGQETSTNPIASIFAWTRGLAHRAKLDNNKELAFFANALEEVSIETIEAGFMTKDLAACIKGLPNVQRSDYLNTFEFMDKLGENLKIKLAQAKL
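IDH1-R132H (0.5 ug/mL) preincubated 30 min with compound, then NADPH (0.016 mM) and alpha-KG (2 mM) added; 80 min at RT, pH 7.5. Remaining NADPH coupled via diaphorase/resazurin to fluorescence (540/590 nm); concentration-response curves normalized to no-enzyme control.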
LDHA inh: LDHA (human) enzyme inhibition. purified LDHA, NADH/diaphorase-resazurin fluorescence; stronger effect = lower value. activity change, % (values are at about 110 or 230 µM). hit rate 0.15% among 480,000. P00338. AID 1347041; in the data active = activity change below about -30%; inconclusive = mostly about -25% to -30%
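Human LDH5 at 2 nM final in Tris HCl pH 7.4 with 0.06 mM NADH and 0.2 mM pyruvate, reacted 5 minutes at room temperature. Remaining NADH coupled via diaphorase/resazurin; resorufin fluorescence read at 0 and 20 minutes, normalized to enzyme-free and DMSO wells.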
A number is an active result; - = inactive; ? = inconclusive; . = not tested or not shown; ! = not confirmed by another sample. Only some compounds are listed: those with a hit (about 2.2% of all), similar ones and a draw of the others. Unless noted, calls come from the whole dose curve; as a rule, active = well fitted curve in the direction sought with a large enough effect; inconclusive = small, poorly fitted or top-dose-only effect, or another doubt; inactive = no such curve, though single readings can be large; an effect the other way counts as inactive or inconclusive.

SMILES	ATXN2 expr inh	HepG2 tox	S2 tox	TGFb SMAD3 inh	mIDH1 inhibitor	LDHA inh
C(=C\c1nccc2c1[nH]c1ccccc12)/c1ccccc1	.	20µM	.	?	-	-
CC(C)CN(CC(C)C)C(=O)c1cccc(S(=O)(=O)N2CCc3ccccc32)c1	?	-	-	?	-	-
OC(C#Cc1ccccn1)c1cccs1 (configuration not stated)	?	10µM	?	15.8µM	-	-
O=C(N/N=C/c1ccccn1)c1cc(-c2ccccc2)nc2ccccc12	.	-	?	10µM	-	-
Cc1ccc(Cn2c(CN3CCN(C(=O)c4ccco4)CC3)nc3c2c(=O)n(C)c(=O)n3C)cc1	-	-	-	-	-	-
O=C(NNC(=O)C1CCCC1)c1cccc([N+](=O)[O-])c1	.	.	.	.	.	-
CC1=C(C(N)=O)C(c2ccccc2)n2nc(-c3ccncc3)nc2N1 (configuration not stated)	-	-	-	-	-	-
COc1ccccc1Cc1nc2ccccc2nc1SCC(=O)N1CCC(C)CC1	-	-	?	16µM	-	-
CCn1c2ccccc2c2cc(NC(=O)COC(=O)c3cccc(S(=O)(=O)NC)c3)ccc21	15.8µM	-	-	-	-	-
[O-][N+]1=c2ccc(Nc3ccccc3)cc2=NC12CCCCC2	?	-	14µM	6.3µM	-	-
COc1ccc(C(=O)Nc2nc3ccccc3[nH]2)cc1	?	-	-	-	-	-
COc1cccc(C2CNC3(CCCC(C)C3)c3[nH]c4ccccc4c32)c1OC (configuration not stated)	.	-	11µM	?	-	-
CCOC(=O)c1ccccc1Nc1cn(C(C)=O)c2ccccc12	-	-	-	-	-	-
CCCCC1CC(C)(C(=O)CSc2nc3ccccc3s2)OC1=O (configuration not stated)	-	-	-	?	-	-
CN(C)c1ccc(C(=O)NNC(=O)C(F)(F)F)cc1	.	.	.	.	.	-
CC1(C)CC(=O)C2=C(C1)Oc1nc3ccccc3cc1C2C(C#N)C#N (configuration not stated)	-	-	?	11µM	-	-
CC(=O)n1cc(N(C(=O)CCl)c2ccc(Cl)cc2)c2ccccc21	.	7.9µM	3.5µM	?	?	-
Fc1cc(Br)ccc1Nc1c2c(nc3nc(-c4cccs4)nn13)CCCC2	-	-	-	10µM	?	-
COc1ccccc1CN(Cc1nc2ccccc2c(=O)[nH]1)C(=O)Nc1cccc(C)c1	-	8.91µM	-	?	-	-
Cc1ccc(C2NNC(=O)C2NC(=O)c2ccccc2)cc1 (configuration not stated)	-	-	-	-	-	-
O=C(O)CCSc1ncnc2sc(-c3ccccc3)cc12	2µM	-	-	-	-	-
Cc1cc(NC(=O)CSc2nc3cc(Cl)ccc3o2)no1	-	-	-	-	-	-
CCC(CO)Oc1cc(NCc2cccc(Cl)c2)c2ncn(C(C)C)c2c1 (configuration not stated)	?	-	?	20µM	-	-
O=C(OCC(F)(F)F)c1cccc(COc2ccc3ccccc3c2)c1	2µM	-	-	-	-	-
CCOc1ccc(S(=O)(=O)/N=C(/Nc2ccc(OC)cc2)c2ccccc2)cc1	-	-	-	-	-	-
SMILES	ATXN2 expr inh	HepG2 tox	S2 tox	TGFb SMAD3 inh	mIDH1 inhibitor	LDHA inh
C[C@@H]1C[C@H](C)CN(C(C(=O)O)c2cn(C)c3ccc(C(=O)O)cc23)C1 (some centres not stated)	.	.	.	.	.	-
COc1ccc(-c2nc3cc(NC(=O)c4ccccc4)ccc3o2)cc1	.	.	.	.	.	-38.8
Cc1ccc(NC(=O)c2cnn(-c3ccccc3)c2NC(=O)c2ccco2)cc1C	-	13µM	-	-	-	-
O=C1c2ccccc2-c2ccccc21	.	.	.	.	.	-
Cc1cnc(C(=O)Nc2cccc3cccnc23)cn1	?	-	?	2.82µM	-	-
Cc1cccc(-n2cnc3cc(C(=O)NCC4CCCO4)ccc32)c1 (configuration not stated)	.	-	-	-	-	-
O=c1cc(-c2ccccc2Cl)oc2c([N+](=O)[O-])c(O)cc(O)c12	?	-	-	13µM	-	-
Cc1ccccc1-c1nnc(C2CCN(S(=O)(=O)c3ccc(Cl)cc3)CC2)o1	?	-	3.55µM	-	-	-
CNc1nc(-c2cn(CCC#N)c3ccccc23)cs1	.	.	.	.	.	-
Cc1noc(C)c1S(=O)(=O)N1CCN(c2ccc(Cl)cc2)CC1	-	5µM	-	-	-	-
Cc1ccc(NS(=O)(=O)c2cc(C(=O)N3CCN(C)CC3)ccc2C)cc1	-	-	-	?	-	-
COc1cc(NC(=O)c2cnc(N)s2)cc(C(=O)Nc2cccc(C(F)(F)F)c2)c1	-	-	35µM!	?	?	-
CCOC(=O)Cn1nc(-c2ccc(Cl)cc2)ccc1=O	-	-	-	-	-	-
S=C(NCc1cccs1)Nc1cc(Cl)cc(Cl)c1	?	-	?	22µM	-	-
O=C(NCCc1nc2ccccc2n1CCCOc1ccc(Cl)cc1)C1CCCCC1	.	-	.	18µM	-	-
CCc1cccc(NC(=O)CN(C)S(=O)(=O)c2cccc3nsnc23)c1	-	-	-	-	-	-
COc1cc(C2=NOC(C(=O)Nc3ccc4c(c3)OCO4)C2)cc(OC)c1OC (configuration not stated)	-	-	-	-	-	-
Clc1cccc(-c2nc3ccc(Br)cn3c2Cc2ccsc2)c1	-	-	?	?	.	-

Screening results from PubChem BioAssay.
